In all, about 16,000 compounds went through this assay and about 5,100 (32%) were called active. Not shown: some 25% with an inconclusive outcome. Calls follow the shape of the dose curve; as a rule, active = well fitted curve in the direction sought with a large enough effect; inconclusive = small, poorly fitted or top-dose-only effect, or effect the other way; inactive = no such curve, though single readings can be large or run the other way. This is one part of the list.

Usually AC50 stands for the midpoint of the concentration-response curve, whichever way the signal moves.
% is scaled to controls: 0 for no effect and ±100 for the full control effect.

The target in this assay is Cytochrome P450 3A4 (Homo sapiens) (UniProt P08684). The assay is described as follows: Cytochrome panel assay with activity outcomes. Conditions: recombinant CYP, pro-luciferin dealkylation, luminescence, p450-cyp3a4; series mostly up to 57.1 µM.
Cytochrome P450 3A4 (Homo sapiens), sequence (P08684 whole entry, looked up): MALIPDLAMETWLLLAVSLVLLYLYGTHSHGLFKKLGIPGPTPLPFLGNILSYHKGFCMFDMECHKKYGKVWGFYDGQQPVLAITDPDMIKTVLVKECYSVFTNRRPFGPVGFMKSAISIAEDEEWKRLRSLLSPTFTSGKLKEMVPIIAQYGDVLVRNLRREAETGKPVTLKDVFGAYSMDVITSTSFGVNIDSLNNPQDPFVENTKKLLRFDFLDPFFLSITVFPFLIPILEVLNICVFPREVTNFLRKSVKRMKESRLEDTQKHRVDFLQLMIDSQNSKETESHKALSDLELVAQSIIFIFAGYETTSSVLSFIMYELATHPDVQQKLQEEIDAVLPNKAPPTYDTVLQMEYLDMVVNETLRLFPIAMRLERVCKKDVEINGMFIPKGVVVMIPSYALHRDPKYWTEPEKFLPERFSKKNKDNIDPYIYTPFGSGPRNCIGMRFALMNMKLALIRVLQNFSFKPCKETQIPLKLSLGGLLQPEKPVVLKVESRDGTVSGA
With `CCOC(=O)c1cc2c(C(F)(F)F)cc(-c3ccccc3)nc2o1`, the activity, negative = inhibition is -1.96% [at 2.29 µM] (inactive). As for `C/C(CC(=O)NCCCN1CCOCC1)=N\NC(=O)COc1ccc(Cl)cc1`, the AC50 was 15.8 µM (active). With `CCOc1nc(N=C(N)N)nc2c(C)cccc12`, the AC50 entry is “inactive”. As for `O=C(O)CCCc1ccc2ccc3ccccc3c2c1`, the activity, negative = inhibition is -10% [at 11.4 µM] (inactive).

`O=C(NCc1ccccc1)c1cccc(COc2cccc(Cl)c2)c1`: the activity, negative = inhibition is -29.3% [at 11.4 µM] (inactive).

As to `Cc1ccc(S(=O)(=O)N(Cc2ccccc2)c2ccccc2C(=O)NCc2ccco2)cc1`, the concentration at half-maximal activity (AC50) is 2.51 µM (active). With `Cn1c(=O)c2[nH]c(CCCCC(=O)O)nc2n(C)c1=O`, the activity, negative = inhibition was -10.1% [at 11.4 µM] (inactive). `NC(=O)c1cc[n+](CC2=C(C(=O)O)N3C(=O)[C@@H](NC(=O)[C@H](c4ccccc4)S(=O)(=O)[O-])[C@@H]3SC2)cc1`: the AC50 entry is “inactive”. Consider `Cc1ccccc1NC(=O)Cn1cnc2c1c(=O)n(C)c(=O)n2C`, for which the AC50 entry was “inactive”. As for `CCCNc1[nH]c(=O)n(C)c(=O)c1N=O`, the activity, negative = inhibition was -16% [at 2.29 µM] (inactive). Take `COc1cc(Br)cc2cc(C(=O)NCC3CCCO3)c(=O)oc12` (stereo unspecified): the AC50 entry was “inactive”. Still for that read-out and setting: the same measure for `Cc1nc2cnc(N(C)C)nc2n(Cc2ccc(F)cc2)c1=O`: 0.0251 µM (active); for `Cc1nc2ccccc2n1CC(=O)N/N=C\C=C\c1ccccc1`: “inactive”; for `N#Cc1ccc(CN2CC[C@@]3(CCCN(C(=O)c4cc(C(F)(F)F)cc(C(F)(F)F)c4)C3)C2)cc1`: 5.01 µM (active). The same measure, in the same setting: the same measure for `COc1ccc(NC(=O)N2CCCC3(CCN(C(=O)c4csnn4)CC3)C2)cc1`: 15.8 µM (active); for `CC(=O)c1ccc(-n2nnnc2SCC(=O)Nc2cccc(NC(=O)c3ccco3)c2)cc1`: 3.98 µM (active); for `CN(Cc1ccco1)c1cc(-c2cccc(C#N)c2)ncn1`: “inactive”.

Take `COc1ccccc1CN(Cc1cc2cc(C)cc(C)c2[nH]c1=O)Cc1nnnn1CC1CCCO1` (stereo unspecified): the AC50 was 10 µM (active). On the same count and under the same terms, the same measure for `CCNC(=O)COC(=O)c1cc(-c2ccc(OC)cc2)nc2ccccc12`: 14.1 µM (active); for `COc1ccccc1N1CCN(CCN(C(=O)C2CCCCC2)c2ccccn2)CC1`: 3.98 µM (active). Take `Cc1ccc(S(=O)(=O)Nc2ccccc2C=O)cc1`: the activity, negative = inhibition is -24.7% [at 11.4 µM] (inactive). For `O=C(NC1CCCCC1)C1CC=CCC1C(=O)OCC(Cl)=C(Cl)Cl` (stereo unspecified), the AC50 is 7.94 µM (active). The same measure, in the same setting: the same measure for `C/C(=N/NS(=O)(=O)c1ccc(C)cc1)c1cccc(NC(=O)c2cccc(Cl)c2)c1`: 1.41 µM (active); for `CN(C)c1ccc(-c2cncnc2NCc2cccs2)cc1`: 0.794 µM (active); for `CCN(CC)c1ccc(/C=C/c2nc3ccccc3s2)cc1`: 11.2 µM (active). Still for that read-out and setting: the same measure for `CN1CCC2(CC1)CCN(C(=O)c1cc(C(F)(F)F)cc(C(F)(F)F)c1)CC2`: “inactive”. The same measure, in the same setting: under `CC(C)(C)c1ccc(OCC(=O)N/N=C/c2cc(Br)ccc2OC(=O)c2ccco2)cc1` stands “inactive”; under `Cc1ccccc1NC(=S)NN1CCN(C)CC1`, “inactive”.

Turning to `CCOC(=O)C1=C(C)NC2(O)c3ccccc3C(=O)C12O` (stereo unspecified), the AC50 entry is “inactive”. Still for that read-out and setting: under `COc1cc(NC(=O)C2CCN(S(=O)(=O)c3cccc4nonc34)CC2)cc(OC)c1` stands 3.16 µM (active); under `CN(C)Cc1ccccc1-c1nccc(NCc2cccs2)n1`, “inactive”. On to `Cc1noc(C)c1C(=O)N1CCC[C@@]2(CCN(C(=O)Nc3cccc(F)c3)C2)C1`, for which the AC50 was 5.01 µM (active). `COc1ccc(/C=N/n2c(C)nnc2C)c(OC)c1`: the AC50 entry is “inactive”. As to `CCOC(=O)c1oc2nc(CC(C)C)c3c(c2c1N)CCC3`, the concentration at half-maximal activity (AC50) is 3.16 µM (active). Still for that read-out and setting: under `COc1cccc(-c2cc(NCCc3c[nH]c4ccc(OC)cc34)ncn2)c1` stands 7.94 µM (active); under `Cc1cccc(C(=O)NC2CCN(C(=S)NCc3ccco3)CC2)c1`, 5.62 µM (active). Still for that read-out and setting: the same measure for `Cc1nc2cncnc2n(C2CC2)c1=O`: 15.8 µM (active). `C[C@@H](c1ccccc1)N1C(=O)[C@@H]2[C@H]3C(=CC[C@H]2C1=O)C(=O)[C@H]1O[C@H]1[C@H]3O`: the activity, negative = inhibition was -19.9% [at 11.4 µM] (inactive).

As to `Oc1ccc2ccccc2c1/C=C\c1ccc2c(Br)cc(Br)c(O)c2n1`, the activity, negative = inhibition is -13.3% [at 11.4 µM] (inactive). For `c1ccc2sc(SCCSc3nc4ccccc4s3)nc2c1`, the activity, negative = inhibition was 14.9% [at 11.4 µM] (inactive). On to `CC1(C)SC(=S)N(NC(=O)Nc2ccccc2)C1N(O)C(=O)Nc1ccccc1` (stereo unspecified), for which the half-maximal activity concentration (AC50) is 2.51 µM (active). For the compound `Cc1cccc(C)c1NC(=O)[C@H](C)N`, the AC50 entry was “inactive”. The same measure, in the same setting: the same measure for `Cc1cccc(-n2ncc3c(Nc4c(C)n(C)n(-c5ccccc5)c4=O)ncnc32)c1`: “inactive”. Same read-out and setting: under `Cc1ccc(C(=O)C2=C(O)C(=O)N(CCCn3ccnc3)C2c2ccc(OC(C)C)cc2)o1` (stereo unspecified) stands 7.94 µM (active); under `CCC/C=C(\CCC)C(NC(=O)Oc1ccc(F)cc1)c1ccc(C(=O)OC)cc1` (stereo unspecified), “inactive”. For `CC(C)=CC(=O)OCC(=O)Nc1ncc(Cl)c(C)c1Cl`, the AC50 entry is “inactive”. Same read-out and setting: under `O=c1c2ccccc2c(-c2ccccc2)nn1Cc1ccc(Cl)cc1` stands 17.8 µM (active). In the case of `Cc1ccc(S(=O)(=O)N[C@@H]2COC(=O)C/C=C\[C@H](C)COC(=O)N[C@@H](C)C(=O)C/C=C\[C@H]2C)cc1`, the half-maximal activity concentration (AC50) is 3.16 µM (active). On to `COc1ccc2[nH]c3c(c2c1)CN(C)CC3`, for which the AC50 entry was “inactive”. Same read-out and setting: under `COc1cc(OC)cc(C(=O)NC(=S)Nc2ccc(Cl)c(C(=O)O)c2)c1` stands “inactive”. Still for that read-out and setting: the same measure for `ON(CCc1ccncc1)Cc1ccccc1`: 1 µM (active).

In the case of `Cc1cnc(CNc2ncnc3ccc(-c4ccc(N(C)C)cc4)cc23)cn1`, the AC50 was 10 µM (active). Same read-out and setting: the same measure for `COc1ccc(C(=O)NC2(C(F)(F)F)C(=O)Nc3c2c(=O)[nH]c(=O)n3CCc2ccc(OC)c(OC)c2)cc1` (stereo unspecified): “inactive”. Take `O=C(O)CCSC1=NCCN1`: the activity, negative = inhibition is -3.67% [at 11.4 µM] (inactive). In the case of `COc1ccc2sc3ccccc3c(=O)c2c1OC`, the AC50 is 17.8 µM (active). Still for that read-out and setting: the same measure for `COc1cccc(N(C(=O)Cn2nnc(-c3ccc(C)cc3)n2)C(C(=O)NC(C)(C)C)c2c[nH]c3ccccc23)c1` (stereo unspecified): 2.82 µM (active); for `CCCNC1CCS(=O)(=O)C1` (stereo unspecified): “inactive”; for `O=C(Nc1ccc(-c2cc3ccccc3oc2=O)c(Cl)c1)c1cccnc1`: “inactive”. For the compound `CCOC(=O)c1c(NC(=O)/C=C/c2ccc3c(c2)OCO3)sc(C)c1CC`, the AC50 was 5.01 µM (active). The same measure, in the same setting: the same measure for `O=c1nc(-c2ccccc2)cc(C(F)(F)F)[nH]1`: “inactive”; for `Cc1ccccc1NS(=O)(=O)c1cc(C(=O)Nc2cccc(N(C)S(C)(=O)=O)c2)ccc1C`: 1 µM (active). Consider `C/C(=N\[N+](C)(C)C)c1ccc(C)c(C)c1`, for which the activity, negative = inhibition was -5.81% [at 11.4 µM] (inactive).

For the compound `S=c1c2[nH]cnc2ncn1CCSc1ncnc2nc[nH]c12`, the activity, negative = inhibition was -9.42% [at 11.4 µM] (inactive). Still for that read-out and setting: under `NC(=O)CNC(=O)[C@@H]1CC2(CC(c3ccccc3)=NO2)CN1C(=O)c1ccc(Br)cc1` (stereo partly specified) stands -5.09% [at 11.4 µM] (inactive).

With `COC(=O)c1ccc(C(NC(=O)c2ccco2)[C@]2(C)C[C@H]2C2CCCCC2)cc1` (stereo partly specified), the half-maximal activity concentration (AC50) is 7.94 µM (active). Still for that read-out and setting: under `CCOCCCn1cnc2c([nH]c3cc(OC)ccc32)c1=O` stands “inactive”.

As for `CCOc1ccc(C(=O)CCC(=O)O)cc1`, the AC50 entry is “inactive”. Take `Oc1ccccc1CNCc1ccccc1O`: the activity, negative = inhibition was -7.01% [at 11.4 µM] (inactive). In the case of `C1CCc2c(nc3nnnn3c2NC2CCCC2)C1`, the AC50 entry is “inactive”. As for `COc1ncnc(NS(=O)(=O)c2ccc(N)cc2)c1OC`, the AC50 result was “inactive”. The same measure, in the same setting: the same measure for `COc1ccccc1-n1c(SCC(=O)Nc2ccccc2F)nc2[nH]ncc2c1=O`: 14.1 µM (active); for `CN(C)c1ccc(-c2ccc3ncnc(N(C)C)c3c2)cc1`: 6.31 µM (active); for `O=c1c(-c2nc3ccccc3s2)cccn1Cc1ccccc1`: 17.8 µM (active). The same measure, in the same setting: the same measure for `O=C1c2ccccc2C(=O)N1CC(=O)N1c2ccccc2CCc2ccccc21`: 12.6 µM (active). On the same count and under the same terms, under `O=C(NCCc1c[nH]c2ccccc12)C1CCN(c2nnc(N3CCCC3=O)s2)CC1` stands 8.91 µM (active). `COc1cccc(Cn2c(=O)cnc3cnc(OCc4ccccc4)nc32)c1`: the AC50 is 12.6 µM (active). Still for that read-out and setting: under `Cc1occc1C(=O)NNC(=O)Cc1ccccc1` stands “inactive”. Turning to `COc1ccc(Cc2nnc(NC(=O)Cn3cnc4c3c(=O)n(C)c(=O)n4C)s2)cc1OC`, the activity, negative = inhibition is 4.73% [at 2.29 µM] (inactive). Still for that read-out and setting: the same measure for `O=C(O)c1ccccc1C1c2ccccc2Oc2ccccc21`: 26.1% [at 11.4 µM] (inactive); for `O=C(O)C[C@H](Cc1ccccc1)C(=O)O`: -6.62% [at 11.4 µM] (inactive). For the compound `N[C@@H](Cn1ccc(=O)n(Cc2ccccc2C(=O)O)c1=O)C(=O)O`, the AC50 entry is “inactive”. As to `O=C(O)c1nnsc1-c1ccc(-c2snnc2C(=O)O)cc1`, the activity, negative = inhibition was -0.252% [at 11.4 µM] (inactive). For `O=S(=O)(O)c1cc(N=[N+]([O-])c2cc(S(=O)(=O)O)c3ccccc3c2)cc2ccccc12`, the activity, negative = inhibition is -21.4% [at 11.4 µM] (inactive).

With `c1ncc(-c2ccoc2)c(NC2CC2)n1`, the concentration at half-maximal activity (AC50) is 7.94 µM (active). For the compound `Cc1cccc(NC(=O)c2cc(N3C(=O)CCC3=O)ccc2Cl)n1`, the AC50 result is “inactive”.

For `Cc1ccccc1CS(=O)(=O)Cc1ccc(C(=O)NCc2cccnc2)o1`, the half-maximal activity concentration (AC50) was 0.891 µM (active). The same measure, in the same setting: the same measure for `Cc1ccc2nc(Nc3nc(-c4ccccc4)cc(=O)[nH]3)nc(C)c2c1`: 2.51 µM (active); for `Cc1ccc(S(=O)(=O)c2cc3ccccc3oc2=Nc2ccc3c(c2)OCO3)cc1`: 2 µM (active).

On to `CSc1nncc(-c2ccc(F)c(F)c2)n1`, for which the AC50 entry is “inactive”. Turning to `O=c1cnc2cnc(N3CCOCC3)nc2n1C1CC1`, the AC50 entry is “inactive”. On the same count and under the same terms, the same measure for `O=C(NCCc1ccccn1)c1cc(C(=O)C2CCCCC2)c[nH]1`: 10 µM (active). The same measure, in the same setting: the same measure for `CCCC[S@@](=N)(=O)CC[C@@H](N)C(=O)O`: “inactive”; for `COc1ccccc1CN1CCCC2(CCN(C(C)=O)CC2)C1`: “inactive”; for `Cn1c(=O)c2cc(S(=O)(=O)NCCC(=O)NCc3ccccc3Cl)ccc2n(C)c1=O`: 14.1 µM (active). Regarding `CN(C(=O)Cn1nnc(-c2cccc(C(F)(F)F)c2)n1)C1CCCCC1`, the AC50 entry is “inactive”. Same read-out and setting: the same measure for `CCc1cccc2c(-c3ccccc3)c3c(nc12)OCC3`: “inactive”.
